Laboratory results published in PubChem BioAssay AID1159606 (Sanford-Burnham Center for Chemical Genomics, 2016).
Among all 360,000 compounds or so, about 7,300 (2%) were called active. This is one part of a sample in which actives are shown more often than they occur. Values without a mark were called inactive. Cut-off read from the data, not from the text of the source: active = inhibition above about 50%; inactive = the rest.

Experiment: blockers of TWEAK-induced Fn14 reporter activity – luciferase reporter cells, uHTS, primary screen (AID 1159606)
Conditions: TWEAK-stimulated Fn14 reporter cells, luciferase luminescence, 8 h; at 10 µM; active compounds read high

Row | Structure (SMILES) | inhibition
1 | Cc1ccc(Nc2nc(-c3ccc(O)cc3O)cs2)nc1 | -37.9%
2 | Cc1csc(=O)n1CCC(=O)OCC(=O)Nc1ccc(N2CCOCC2)cc1 | -8.76%
3 | S=C(Nc1cccnc1)Nc1ccccn1 | -12.4%
4 | CCCNCc1cc(OCC)c(OCC(=O)Nc2ccccc2)cc1Br | 3.35%
5 | CN(C)N=Nc1ccc2nc[nH]c2c1 | -9.3%
6 | CCOC(=O)c1sc2nc(C)nc(Nc3ccc(OC)c(OC)c3)c2c1C | 10.5%
7 | CC(C)Oc1ccc(CCc2n[nH]c(=S)n2Cc2ccccc2)cc1 | -6.3%
8 | O=c1c2ccccc2c(-c2ccc(F)cc2)nn1-c1ccc(C(F)(F)F)cc1 | -4.84%
9 | CCC(C)N1C(=O)S/C(=C/c2ccc(Sc3nc4ccccc4[nH]3)o2)C1=O (centres undefined) | 69.5% (active)
10 | CC(=O)N1c2ccc(S(=O)(=O)N3CCC(C(=O)N4CCN(c5ccccc5)CC4)CC3)cc2CC1C (centres undefined) | -8.65%
11 | COc1ccc(OC)c(NC(=O)C2CCCN2S(=O)(=O)c2ccc3c(c2)CC(C)N3C(C)=O)c1 (centres undefined) | -20.4%
12 | CC(NC(=O)Nc1ccccc1)C(c1cccs1)N1CCN(c2ccccc2)CC1 (centres undefined) | 1.76%
13 | CCc1ccc(-c2nc(SCC(=O)NC3CCCC3)n[nH]2)cc1 | 66.6% (active)
14 | CC(C)Oc1ccc(/C=C(\NC(=O)/C=C/c2ccco2)C(=O)NCCc2nc3ccccc3[nH]2)cc1 | 13.7%
15 | Cc1nc2nc3c(cn2n1)C(=O)CC(c1ccccc1)C3 (centres undefined) | 8.49%
16 | Cc1cccc(OCC(=O)NCC(=O)N/N=C/c2ccc(N(C)C)cc2)c1 | -4.48%
17 | CCCCN1Cc2c(nc3cc(-c4ccccc4)[nH]n3c2=O)C1=O | 1.25%
18 | Cc1ccnc(N2C(=O)c3ccccc3C2Nc2ccc3c(c2)OCCO3)c1 (centres undefined) | 61.2% (active)
19 | CCOc1ccc(-n2c(SC(C)C(=O)OC)nc3c(c2=O)SCC3)cc1 (centres undefined) | 1.38%
20 | Oc1cccc2ccc(/C=C/c3ccc(Br)s3)nc12 | 57.6% (active)
21 | c1cc(-c2ccc3[nH]ccc3c2)n2ccnc2c1 | -2.85%
22 | CCCCN1C(=O)CC(N2CCOCC2)C1=O (centres undefined) | -9.74%
23 | CC(C)=CCCC1(C)C=Cc2c(ccc3c2[nH]c2cc(O)c(C)cc23)O1 (centres undefined) | 67% (active)

Row | Structure (SMILES) | inhibition
24 | CC(C)n1cnc2c(Nc3cccc(Cl)c3)nc(N(CCO)CCCO)nc21 | 54.7% (active)
25 | NC(=NC(=O)c1ccccc1)N1CCOCC1 | -6.39%
26 | CC(C)(C)OC(=O)N/N=C/c1ccc(C(=O)O)cc1 | -4.99%
27 | CC(C)(C)C(=O)c1c(N)[nH]c(C(=O)c2ccccc2)c1-c1ccc(F)cc1 | -3.63%
28 | O=[N+]([O-])c1c(NCCO)cc(Sc2nc3ccccc3s2)c2nonc12 | 9.76%
29 | Cc1cccc(C)c1NC(=O)CCS(=O)(=O)c1cccc2nsnc12 | -23.2%
30 | O=C(NNS(=O)(=O)c1ccccc1)c1cnn(-c2ccc(Cl)cc2)c1C(F)(F)F | 4.65%
31 | COc1nc(OC)nc(N(C)CCO)n1 | 5.06%
32 | O=C(Nc1cccc(-c2nnc(-c3ccccc3)o2)c1)C1CCCO1 (centres undefined) | 10.7%
33 | C=CCc1ccccc1OCC(O)CN1CCN(CCO)CC1 (centres undefined) | -11.8%
34 | N#CCCN(C(=S)Nc1ccc(Cl)c(Cl)c1)C1CCCCC1 | 7.89%
35 | CCc1ccc2c(c1)NC(=O)C2(C)Cc1ccc(OC(F)(F)F)cc1 (centres undefined) | 8.25%
36 | CC(C)NC(=O)N1Cc2cc(C(=O)NCC(F)(F)F)nc(-c3cccc(-c4cc5ccccc5o4)c3)c2[C@@H]1CCO | 37.6%
37 | Cc1ccc(-n2nc3cc(C)c(NC(=O)c4cccnc4)cc3n2)cc1 | 8.31%
38 | Cc1ccc(-c2nc3c(Cl)cc(C(F)(F)F)cn3c2Cc2cccc(Cl)c2)cc1 | 25.6%
39 | CC1=CC(=C(C#N)c2nc3ccccc3s2)C=C(C)N1c1ccc(F)cc1F | 55.1% (active)
40 | CCOC(=O)c1c(NC(=S)NC(=O)/C=C/c2cccs2)sc(C)c1C | 20.2%
41 | CCC(C)NC(=O)c1ccccc1NC(=O)c1ccccc1N(C)S(C)(=O)=O (centres undefined) | -11.3%
42 | CCOC(=O)c1cc2cc(OC)ccc2n1C1CCN(C)CC1 | -7.56%
43 | COc1ccc(Sc2ccc(NC(=O)c3cccc(Cl)c3)cc2C#N)cc1 | 26.3%
44 | Clc1ccccc1Nc1nc(NCc2cccs2)nc2ccsc12 | 12.1%
45 | O=S1(=O)C[C@@H](N2CCN(CCO)CC2)[C@H](COCc2ccccc2)N1 | 7.64%
46 | COc1cccc(/C=N/Nc2cc(C)nc(-c3ccccc3O)n2)c1O | 59% (active)

Row | Structure (SMILES) | inhibition
47 | Cc1ccc2c(Cl)c(C(=O)NCCCn3ccnc3)sc2c1 | -11.3%
48 | O=C(NC1CCCCC1)n1c(=O)oc2cc(S(=O)(=O)N3CCCCC3)ccc21 | -2.85%
49 | Cc1ccc(C)c(N2CCN(C(=O)CCCn3c(=O)c4cccn4c4cccnc43)CC2)c1 | -17.6%
50 | CCCc1ccc(S(=O)(=O)N2CCN(C(=O)c3cc(C)on3)CC2)cc1 | 23.6%
51 | COc1ccc(-c2ccc3[nH]c4c(c3c2)CCN2C[C@H]3[C@H](C)ON(C)[C@H]3C[C@@H]42)cc1 | 76.2% (active)
52 | COC(=O)c1ccc2c(c1)S(=O)(=O)NC2C (centres undefined) | -6.18%
53 | Cc1nc(-c2ccc(NC(=O)c3cccs3)cc2)cs1 | 69% (active)
54 | FC(F)(F)Oc1ccccc1C(c1nnnn1C1CCCCC1)N1CCN(C/C=C/c2ccccc2)CC1 (centres undefined) | 24.4%
55 | Cn1c(=O)oc2cc(S(=O)(=O)N3CCC(C(=O)Nc4ccc(OC(F)(F)F)cc4)CC3)ccc21 | -4.22%
56 | COC(=O)[C@]12CCCCC=C1N(CCC1=CCCCC1)C(=O)[C@H](CC(=O)N1CCSCC1)C2 | -9.15%
57 | COc1ccc(CCNC(=O)COC(=O)Cc2cccc(F)c2)cc1 | -0.83%
58 | CN1C(=O)c2ccc(NC(=O)C3CCCCC3)cc2C1=O | -18.9%
59 | O=S1(=O)CC(N2CCN(Cc3ccccc3F)CC2)CN1Cc1cn(Cc2ccccc2)nn1 (centres undefined) | 5.09%
60 | COc1ccc(CNC(=O)COC(=O)CCS(=O)(=O)c2ccc(C)cc2)cc1OC | -0.44%
61 | COc1ccc(-c2[nH]ncc2/C=N/NC(=O)c2cc(Br)ccc2O)c(OC)c1 | 1.37%
62 | Oc1c(CN2CCOCC2)ccc(CN2CCOCC2)c1O | 2.4%
63 | Cc1cc(C)c(C)c(S(=O)(=O)Nc2cccnc2)c1C | -12.5%
64 | OCCN1CCN(C(=S)c2ccc(-c3ccccc3)cc2)CC1 | 54.4% (active)
65 | O=C(Nc1nc(-c2ccc3c(c2)OCO3)cs1)c1ccncc1 | 57.8% (active)
66 | O=C(c1ccc(F)cc1)N1CCC(n2nnc3ccccc32)CC1 | -5.58%
67 | OC(c1ccccc1)(c1ccccc1)C1CCN(CCCOc2ccccc2)CC1 | 1.25%
68 | Cc1ccc(-c2noc(CCC(=O)Nc3ccccc3N3CCN(C)CC3)n2)cc1 | 12.3%
69 | Cn1c(=O)c2c(nc(Br)n2CCSc2nc3ccccc3o2)n(C)c1=O | 7.06%

Row | Structure (SMILES) | inhibition
70 | COc1ccc(S(=O)(=O)N2CCCCC2)cc1NC(=O)c1cc([N+](=O)[O-])ccc1N1CCOCC1 | 0.95%
71 | OC[C@@H]1CN(Cc2ccc(-c3ccccc3)cc2)C[C@H](n2cnc3c(NC4CCCC4)ncnc32)O1 | 69.7% (active)
72 | CCc1nccn1CCC(=O)N1CCCC(N2CCN(c3ccccc3F)CC2)C1 (centres undefined) | -3.5%
73 | C=CCn1c(=NC(=O)c2cccs2)sc2cc(NC(C)=O)ccc21 | -34.5%
74 | O=C(Nc1nnc(-c2ccc(F)cc2)s1)c1c(F)cccc1Cl | 5.11%
75 | COc1cccc(-c2cnc3c(NC(C)=O)cc(-c4cccc(NC(C)=O)c4)cn23)c1 | -0.58%
76 | COc1ccc(-c2cn[nH]c2-c2ccc(OC)cc2)cc1 | 80.3% (active)
77 | Cc1ccc(S(=O)(=O)N2[C@@H](c3cccc4ccccc34)C(C(=O)O)=C[C@H]2C(C)(C)C)cc1 | 14.3%
78 | Cc1ccc(C)c(NC(CC(=O)c2ccccc2)C(=O)OCC(=O)c2cccs2)c1 (centres undefined) | -31.8%
79 | O=C(CCCCCn1c(=S)[nH]c2cc3c(cc2c1=O)OCO3)N1CCN(c2ccc(F)cc2)CC1 | -18.2%
80 | CC1CN(C(=O)CCC(=O)NCCCN2CCC(Cc3ccccc3)CC2)c2cc(Cl)ccc2O1 (centres undefined) | -12.8%
81 | O=C(Nc1ccc2c(c1)OCCO2)C1CCCC1 | 92.4% (active)
82 | CCOC(=O)[C@]12CCC=C1N(Cc1cccc3ccccc13)C(=O)[C@H](CC(=O)NCc1cccc(C(F)(F)F)c1)C2 | 13.4%
83 | COc1cccc(-c2nc3cc(C)ccc3o2)c1 | 51.2% (active)
84 | O=C(c1c(Cl)cccc1Cl)N1CCN(c2cccc3[nH]ccc23)CC1 | -30.3%
85 | CC(=O)c1ccc(N2CCN(C(=O)CCc3ccccc3)CC2)cc1 | -0.25%
86 | COc1ccccc1/C=C/C(=O)NC1CC2CCC1C2 (centres undefined) | -13.3%
87 | O=C(OCC(=O)N1CCCC1)c1ccco1 | 70.7% (active)
88 | O=C(OC1CC2CC1[C@H]1CCCCN1C2=O)N1CCOCC1 (some centres undefined) | 24.2%
89 | CCC1CCCCN1C(=O)CSc1nc2c(c(=O)n1C)SC(C)C2 (centres undefined) | 4.38%
